We go through nine compounds from PubChem BioAssay (NCI).

Common to all, as to assay: NCI-60 one-dose screen, 48 h (100 = growth as untreated, 0 = no growth, -100 = all killed)
Conditions in all cases: 10 µM unless noted

Assay [1] has as its system DU-145 prostate.
Assay [2] concerns MALME-3M melanoma.
For assay [3], the system named is MDA-MB-231 breast.
Assay [4] has as its system RXF 393 renal.
Assay [5] relates to SF-268 CNS.
Assay [6] concerns SF-295 CNS.
The test system of assay [7] is SF-539 CNS.
The subject of assay [8] is UACC-257 melanoma.
The subject of assay [9] is HCT-15 colon.
Assay [10] relates to HT29 colon.
Assay [11] has as its system SNB-75 CNS.
Assay [12] concerns SNB-19 CNS.
The test system of assay [13] is U251 CNS.
Assay [14] has as its system PC-3 prostate.
In assay [15] the test system is SK-MEL-5 melanoma.
The subject of assay [16] is UACC-62 melanoma.
Assay [17] concerns LOX IMVI melanoma.
Assay [18] relates to SK-MEL-28 melanoma.
The subject of assay [19] is M14 melanoma.
Assay [20] has as its system K-562 leukemia.

This is part of a sample that, as a whole, favours compounds with a hit. Of some 83,000 tested, about 20% had one in any assay.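 Activity criterion: percent growth below 10, measured after cells in 96-well plates were exposed to a single compound concentration for 48 hours.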 Values without a mark were called inactive. Calls of active or inactive are those of the source.

Regarding `Cn1nnnc1-c1ccc(N)cc1`, the growth in [1] was 99%; in assay [2], 99.1%; in assay [3] it was 106%; in assay [4], 111%; in assay [5], 91.7%; in assay [6], 98.1%. The growth was 98.8% in assay [7]; 106% in [8]; 98.9% in assay [9]; 95% in assay [10]; 88.4% in assay [11]; 105% in [12]. Further, the growth in assay [13] is 100%; in assay [14], 93.9%; in [15], 102%; in assay [16] it was 99.7%; in assay [17], 95.1%; in assay [18], 103%.
With `CCOC(=O)C1=C(C)NC(SCc2nnc(-c3ccc(Cl)cc3)o2)=NC1c1ccc(Cl)cc1Cl` (stereo unspecified), the growth is 73.1% in assay [1]; 72.8% in assay [2]; 41.7% in [3]; 43.4% in assay [4]; 73.8% in assay [5]; 47.2% in assay [6]. The growth in [7] was 86.4%; in [8], 68.1%; in assay [19], 65.2%; in assay [9], 55.3%; in [10], 53.1%; in [11], 84.1%. Besides, the growth in [12] was 72.9%; in assay [13] it was 65.3%; in assay [14] it was 45.1%; in [15] it was 80.3%; in assay [16], 51.6%; in assay [17], 58.3%. Besides, the growth in [18] is 101%.
For the compound `COc1ccc(CN2C(=O)/C(=C\c3cc(OC)c(OC)c(OC)c3)c3ccccc32)cc1`, the growth in assay [1] was 9.87% (active); in assay [20], 5.28% (active); in [3], 5.55% (active); in assay [4], -69.6% (active); in assay [5], 10.4%; in assay [6], -46% (active). Besides, the growth in assay [7] is -84.9% (active); in [8] it was -9.5% (active); in assay [19], -32% (active); in [9], -55.8% (active); in assay [10], 0.194% (active); in assay [11] it was 8.57% (active). Further, the growth in [12] was 60.3%; in assay [13], -73.6% (active); in assay [14], 10.9%; in assay [15], -25.1% (active); in assay [16] it was -8.88% (active); in assay [18] it was -34.9% (active).
Turning to `Nc1ccc(-c2cc3c(Nc4ccc(OCc5cccc(F)c5)c(Cl)c4)ncnc3s2)cc1`, the growth in [1] was 36.9%; in [2], 42.1%; in assay [3] it was 13.4%; in assay [4], 52.5%; in assay [5] it was 52.1%; in assay [6], 47.8%. For the same compound, the growth is 57.4% in assay [7]; 18.3% in assay [8]; 51.9% in assay [19]; 32.9% in assay [9]; 84.5% in [10]; 87.2% in [11]. The growth in assay [12] is 77.3%; in [13], 57%; in assay [14], 29.6%; in [15], 57.7%; in assay [16], 55.7%; in assay [17], 24.5%. The growth in assay [18] is 39.3%.
As to `N#Cc1c(N)nc2c(nnn2-c2cccc(Br)c2)c1N`, the growth was 109% in [1]; 115% in assay [2]; 89% in assay [3]; 111% in assay [4]; 97.1% in assay [5]; 107% in assay [6]. Moreover, the growth was 105% in assay [7]; 106% in [8]; 104% in [9]; 102% in assay [10]; 97.6% in assay [11]; 95.9% in [12]. Besides, the growth was 93% in assay [13]; 91.6% in assay [14]; 96.4% in assay [15]; 95.6% in assay [16]; 102% in assay [17]; 117% in assay [18].
With `COc1ccc(-c2nnc(SCC(=O)NC3=NN=C(c4ccccc4)CS3)o2)cc1`, the growth was 102% in assay [1]; 105% in [2]; 91.5% in assay [3]; 117% in [4]; 94.2% in assay [5]; 98% in [6]. For the same compound, the growth was 101% in assay [7]; 67.1% in assay [8]; 95.5% in assay [19]; 106% in assay [9]; 96.1% in [10]; 88.1% in assay [11]. In addition, the growth was 90.8% in assay [12]; 87.2% in assay [13]; 86.8% in assay [14]; 107% in [15]; 95.2% in assay [16]; 101% in assay [17]. In assay [18], the growth was 109%.
As to `C(=C\c1nc2ccccc2[nH]1)/c1nc2ccccc2[nH]1`, the growth was 107% in [1]; 90% in assay [20]; 90.4% in assay [3]; 122% in assay [4]; 110% in assay [5]; 100% in assay [6]. Moreover, the growth in [7] was 104%; in [8], 86.6%; in [19] it was 100%; in assay [9], 100%; in assay [10], 103%; in assay [11], 86.2%. For the same compound, the growth was 109% in assay [12]; 106% in [13]; 90% in assay [14]; 92.8% in assay [15]; 91.1% in assay [16]; 98.1% in [17]. Besides, the growth in assay [18] is 104%.
For `Cc1ccc(-n2nnc(C3=NCCc4c3[nH]c3ccc(Cl)cc43)c2C)cc1`, the growth is 87.3% in [1]; 98.3% in assay [2]; 80.4% in assay [3]; 102% in assay [4]; 80.6% in assay [5]; 70.6% in assay [6]. Further, the growth is 92.9% in assay [7]; 57.9% in assay [8]; 65.8% in assay [9]; 74.4% in [10]; 103% in assay [11]; 83.3% in [12]. The growth was 80% in assay [13]; 62.1% in [14]; 79.1% in assay [15]; 30.5% in assay [16]; 63% in assay [17]; 100% in [18].
With `O=[N+]([O-])c1ccc2[nH]cc(-c3c4ccsc4cc4[nH]c5ccc([N+](=O)[O-])cc5c34)c2c1`, the growth in assay [1] was -14.3% (active); in [2] it was 30.1%; in assay [3] it was -5.82% (active); in assay [4], -42.2% (active); in assay [5], 19.3%; in assay [6] it was -4.03% (active). The growth is -44.9% (active) in assay [7]; 41.8% in assay [8]; 11.3% in assay [9]; -14.5% (active) in [10]; -24.3% (active) in assay [11]; 13.4% in assay [12]. In addition, the growth in assay [13] is 6.49% (active); in assay [14] it was 9.2% (active); in assay [15], -7.86% (active); in assay [16], 14.5%; in assay [17] it was 0.522% (active); in assay [18] it was 27.1%.
